From PubChem
Shown is part of a subset that was picked to be rich in hits.
Tg IFNy HTS: blocks Toxoplasma gondii growth in the presence of IFN-gamma; Toxoplasma gondii growth in IFN-gamma-treated host cells; stronger effect = lower value; activity change, negative = inhibition, % (concentration not given with the values); actives 3.8% (n = 69,000); AID 1259416; in the data active means activity change below about -70%, passing the limit was not always enough;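 further: host cells are HeLa cells infected with Toxoplasma gondii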
Numbers without * were called inactive.

SMILES	Tg IFNy HTS
Cc1ccc2oc(=O)n(CCC(=O)N3CCC4(CN(C)C(=O)O4)C3)c2c1 (stereo not given)	-3.4
COc1ccc(C(=O)N2C[C@@H]3[C@H](c4ccccc42)[C@H](CO)N3Cc2ccccc2Cl)cc1	-1.1
Cc1nccn1CC1(O)CCN(C(=O)CN2CCC(c3ccccc3)CC2)CC1	39.6
COc1ccc(-c2ccccc2[C@@H]2[C@@H](C#N)N(C(=O)NC(C)C)[C@H]2CO)cc1	23.9
CN(Cc1ccc(N2CCCC2=O)cc1)Cc1ccccc1N1CCOCC1	10.3
O=C1CN(/N=C/c2ccc(-c3ccc([N+](=O)[O-])cc3)o2)C(=O)N1	-75.8*
Nc1cc(N)nc(SCc2ccccc2)n1	172.2
O=c1[nH]nc2c(-c3ccccc3)c(-c3ccccc3)c(-c3ccccc3)nn12	-106.5*
CN1CCN(CC2CC2)C2(CCN(C(=O)c3ccc4c(c3)OCO4)CC2)C1=O	-24.9
CCc1cc(=O)oc2cc3occ(-c4ccc(OC)c(F)c4)c3cc12	-78.3*
CCN1CCn2c(-c3cnn(C)c3)cnc2C12CCN(CC1CC1)CC2	61.1
COc1ncccc1C(Cc1ccsc1)NC(=O)C1CCS(=O)(=O)C1 (stereo not given)	68.2
COc1ccc(C(=O)NCCc2csc(-c3ccc(Cl)cc3)n2)cc1OC	15.5
CCCNC(=O)N1CCc2nc(-c3ccc(C)cc3)sc2C1	6.0
CN(Cc1nc2ccc(F)cc2[nH]1)C1CCN(C(=O)c2ccccc2)CC1	-0.4
CN1CCOCC2(CCCN(C(=O)Cc3cccs3)C2)C1 (stereo not given)	-3.1
O=C(c1ccccc1)c1c(Cl)cc(C(F)(F)F)cc1Cl	-3.1
COc1cccc(CC(=O)N2CCc3ncnc(NC4CC4)c3CC2)c1	-2.9
Cc1nc(CN2CCc3cnn(C)c3C2COCC2CC2)cs1 (stereo not given)	-3.9
Cc1nnc(SCC(=O)NCCN2CCC(O)(c3ccc(F)cc3)CC2)o1	10.5
Cn1c(=O)[nH]cc(CCN2CCc3[nH]nc(-c4ccc(F)c(F)c4)c3C2)c1=O	10.3
CC[C@@H](C(=O)[C@@H](C)[C@@H](O)[C@H](C)[C@@H]1O[C@@H]([C@@H](CC)C(=O)O)CC[C@@H]1C)[C@H]1O[C@]2(C=C[C@@H](O)[C@]3(CC[C@@](C)(C4CC[C@](O)(CC)[C@H](C)O4)O3)O2)[C@H](C)C[C@@H]1C (stereo not given in full)	-80.7*
CCN(C)S(=O)(=O)c1csc(C(=O)Nc2ccc(C)cc2)c1	-69.1
C=C(C)[C@@H]1CC[C@]2(CO)CC[C@]3(C)[C@H](CC[C@@H]4[C@@]5(C)CC[C@H](O)C(C)(C)[C@@H]5CC[C@]43C)[C@@H]12	2.6
O=C(c1ccc(F)c(F)c1)N1CCN(S(=O)(=O)c2cc3c4c(c2)CCC(=O)N4CCC3)CC1	-6.6
Cc1ccc(S(=O)(=O)N2CCC3(CCCN(Cc4c(C)noc4C)C3)C2)cc1 (stereo not given)	-14.8
CCc1nnc(NC(=S)NC(=O)c2ccc(-c3ccccc3)cc2)s1	245.1
COc1ccc(-c2ccc(Nc3ccc(C(=O)N4CCCCCC4)cc3)nn2)cc1	-83.6*
C=CCOCC1CN(S(=O)(=O)c2ccccc2)Cc2ccnn2C1 (stereo not given)	-0.6
COc1ccccc1C1(O)CCCN(CC(O)c2ccc(C)cc2)C1 (stereo not given)	-41.6
